In the antibiotic and cytotoxicity screens of Wong et al. (2023):
The whole screen tested about 39,000 compounds, of which about 3,300 (8.5%) were called active. The sample holds actives, similar compounds and a random draw of the others, so the mix is not that of the screen.

test system: HepG2; experiment: cytotoxicity call (relative viability < 0.9); details: 10 µM

Compound | cytotoxicity call
Cc1noc(C)c1NC(=O)N(C)C[C@@H]1Oc2c(NC(=O)C3CCOCC3)cccc2C(=O)N([C@H](C)CO)C[C@@H]1C | inactive
C[C@@H]1CCCCO[C@@H](CN(C)S(=O)(=O)c2cn(C)cn2)[C@H](C)CN([C@@H](C)CO)C(=O)c2cc(NS(=O)(=O)c3cn(C)cn3)ccc2O1 | inactive
COc1ccc(CN(C)C[C@@H]2Oc3ccc(NC(=O)C4CC4)cc3CC(=O)N([C@@H](C)CO)C[C@H]2C)cc1 | inactive
COc1ccc(S(=O)(=O)N(C)C[C@H]2OCCCC[C@H](C)Oc3ccc(NC(=O)NC4CCCCC4)cc3C(=O)N([C@H](C)CO)C[C@H]2C)cc1 | inactive
O=C(Cc1ccccc1)Nc1ccccc1Sc1ccccc1 | inactive
COc1ccc(NC(=O)Nc2ccc3c(c2)C(=O)N([C@@H](C)CO)C[C@H](C)[C@H](CN(C)Cc2ccccc2)OCCCC[C@@H](C)O3)cc1 | inactive
C[C@@H]1CN([C@@H](C)CO)S(=O)(=O)c2ccc(C#CC(C)(C)O)cc2O[C@H]1CN(C)Cc1ccccc1 | inactive
CN1C(=O)c2cc(NC(=O)C3CCOCC3)ccc2OC[C@H]2O[C@H](CC(=O)NCc3ccccc3F)CC[C@H]21 | inactive
OC[C@H]1O[C@@H](O)[C@@H](O)[C@@H](O)[C@@H]1O | inactive
C[C@@H]1CN([C@@H](C)CO)C(=O)Cc2cc(NC(=O)Nc3ccc4c(c3)OCO4)ccc2O[C@H]1CN(C)Cc1ccc(C(F)(F)F)cc1 | inactive
COc1cccc(S(=O)(=O)N[C@H]2C=C[C@H](CC(=O)NC3CCC3)O[C@H]2CO)c1 | inactive
Nc1ccc(C(=O)O)cc1 | inactive
C[C@@H]1CN([C@H](C)CO)C(=O)c2cc(NC(=O)Cn3cnnn3)ccc2O[C@@H]1CN(C)C(=O)Nc1ccccc1 | inactive
Cl.Clc1ccc(Cn2c(CN3CCCC3)nc3ccccc32)cc1 | inactive
C[C@H]1CN([C@@H](C)CO)C(=O)c2cc(NC(=O)Cc3ccccc3)ccc2O[C@H]1CN(C)Cc1ccc(-c2ccccc2)cc1 | inactive
CC(=O)N[C@H]1C/C=C/C[C@@H](CC(=O)NCc2ccc(Cl)cc2)C(=O)NC[C@@H](c2ccccc2)OC1=O | inactive
C[C@@H]1CCCCO[C@@H](CN(C)S(=O)(=O)c2ccc(Cl)cc2)[C@@H](C)CN([C@H](C)CO)C(=O)c2cc(NC(=O)c3ccccc3)ccc2O1 | inactive
C[C@@H]1CN([C@H](C)CO)C(=O)c2cc(NS(C)(=O)=O)ccc2O[C@@H]1CN(C)C(=O)Nc1ccccc1 | inactive
Cc1noc(C)c1NC(=O)N(C)C[C@H]1Oc2c(NS(C)(=O)=O)cccc2C(=O)N([C@@H](C)CO)C[C@H]1C | inactive
COc1ccc(S(=O)(=O)N(C)C[C@H]2Oc3c(NC(=O)Nc4cccc5ccccc45)cccc3C(=O)N([C@@H](C)CO)C[C@@H]2C)cc1 | active
COc1ccc(NC(=O)Nc2cccc3c2O[C@H](CN(C)C(=O)Nc2cccc4ccccc24)[C@H](C)CN([C@H](C)CO)C3=O)cc1 | active
C[C@H](CO)N1C[C@H](C)[C@@H](CN(C)Cc2ccc(Cl)c(Cl)c2)Oc2c(NC(=O)Nc3ccc(C(F)(F)F)cc3)cccc2C1=O | active
Brc1cccc2ocnc12 | inactive

Compound | cytotoxicity call
Cc1ccc(S[C@]2(C(=O)NCC(C)C)CC(=O)N(Cc3ccccc3C(F)(F)F)[C@@H]2c2ccc(CO)cc2)cc1 | inactive
C[C@H](CO)N1C[C@H](C)[C@H](CN(C)C(=O)C2CCCCC2)OCCCC[C@H](C)Oc2ccc(NC(=O)Nc3ccc(F)cc3)cc2C1=O | inactive
COc1ccc(NC(=O)Nc2ccc3c(c2)C(=O)N([C@@H](C)CO)C[C@H](C)[C@H](CN(C)C(=O)C2CCCCC2)OCCCC[C@H](C)O3)cc1 | active
O=S(=O)(NCCCN(CCCc1ccccc1)CCCc1ccccc1)c1cccc2cnccc12 | inactive
C[C@@H]1CCCCO[C@H](CN(C)S(=O)(=O)c2ccc(Cl)cc2)[C@@H](C)CN([C@@H](C)CO)C(=O)c2cc(NC(=O)c3ccncc3)ccc2O1 | active
C[C@H](CO)N1C[C@H](C)[C@H](CN(C)Cc2ccc(C(F)(F)F)cc2)OCCCC[C@H](C)Oc2ccc(NC(=O)CCCN(C)C)cc2C1=O | active
C[C@@H]1CN([C@H](C)CO)C(=O)c2cc(NS(C)(=O)=O)ccc2O[C@H]1CN(C)Cc1ccc(C(F)(F)F)cc1 | inactive
COc1cccc(C#Cc2cnc3c(c2)C(=O)N([C@@H](C)CO)C[C@@H](C)[C@H](CN(C)C(=O)C2CCC2)O3)c1 | inactive
CCS(=O)(=O)N1[C@H](CO)[C@H](c2ccccc2)C12CN(C(=O)CN(C)C)C2 | inactive
Cc1ccc(S(=O)(=O)Nc2ccc3c(c2)C(=O)N([C@H](C)CO)C[C@@H](C)[C@@H](CN(C)CC2CCCCC2)OCCCC[C@@H](C)O3)cc1 | active
CNC[C@@H]1OCCCC[C@H](C)Oc2ccc(NC(=O)Nc3ccc(C(F)(F)F)cc3)cc2C(=O)N([C@H](C)CO)C[C@H]1C | inactive
COc1ccc(NC(=O)N(C)C[C@H]2Oc3ncc(C#CCN(C)C)cc3C(=O)N([C@@H](C)CO)C[C@H]2C)cc1 | inactive
Cc1ccc(S(=O)(=O)N(C)C[C@H]2Oc3ccc(NS(=O)(=O)c4cccs4)cc3C(=O)N([C@@H](C)CO)C[C@@H]2C)cc1 | inactive
COc1ccc(CN(C)C[C@H]2OCCCC[C@@H](C)Oc3ccc(NC(=O)Nc4c(C)noc4C)cc3C(=O)N([C@@H](C)CO)C[C@@H]2C)cc1 | inactive
COCCCNC(=O)C[C@H]1SC(=N)NC1=O | inactive
COc1ccc(CCN2C(=O)[C@@]3(c4ccc([N+](=O)[O-])cc4)CC(=O)N(C4CCCCC4)[C@@H]3c3ccc(CO)cc32)cc1 | inactive
CCc1nc2ccc(C(=O)Nc3ccc(OC)c(OC)c3)cn2c1N(CC)Cc1cccc(Br)c1 | inactive
CC1(C)S[C@@H]2[C@H](NC(=O)[C@H](N)c3ccc(O)cc3)C(=O)N2[C@H]1C(=O)O | inactive
C[C@H](CO)N1C[C@H](C)[C@H](CN(C)Cc2ccc3c(c2)OCO3)Oc2ccc(NC(=O)Nc3cccc4ccccc34)cc2C1=O | inactive
O=C1c2ccccc2-c2nc(-c3ccccc3)cc3cccc1c23 | inactive
O=C(C[C@@H]1C=C[C@H](NS(=O)(=O)c2ccccc2F)[C@H](CO)O1)NCCCN1CCOCC1 | inactive
COc1cccc(NC(=O)N[C@@H]2CC[C@H](CC(=O)N3CCN(C)CC3)O[C@@H]2CO)c1 | inactive
CCCNC(=O)Nc1ccc2c(c1)OC[C@H](C)N(Cc1ccc(-c3ccccn3)cc1)C[C@H](C)[C@H](OC)CN(C)C2=O | inactive

Compound | cytotoxicity call
C[C@@H]1CCCCO[C@@H](CN(C)Cc2ccncc2)[C@H](C)CN([C@@H](C)CO)C(=O)c2cc(NC(=O)C3CCCCC3)ccc2O1 | inactive
O=C(C[C@@H]1CC[C@@H]2[C@H](COC[C@H](O)CN2C(=O)Nc2ccc(Cl)cc2)O1)NCCc1ccncc1 | inactive
COc1cccc(NC(=O)N[C@@H]2CC[C@@H](CC(=O)N3CCN(C)CC3)O[C@@H]2CO)c1 | active
C[C@@H]1CN([C@H](C)CO)C(=O)c2c(c3ccccc3n2C)-c2ccccc2CO[C@@H]1CN(C)Cc1ccc(C(F)(F)F)cc1 | inactive
O=c1c(O)c(-c2ccc(O)c(O)c2)oc2cc(O)cc(O)c12 | inactive
C[C@H]1CN([C@@H](C)CO)C(=O)Cc2cc(NC(=O)Nc3ccc4c(c3)OCO4)ccc2O[C@H]1CN(C)Cc1ccc(C(=O)Nc2ccccc2N)cc1 | active
C=CC1CN2CCC1CC2C(O)c1ccnc2ccc(OC)cc12.O=C(O)C(O)C(O)C(O)C(O)CO (stereo not drawn) | inactive
C[C@@H]1CN([C@H](C)CO)C(=O)Cc2cc(NC(=O)Nc3cccc4ccccc34)ccc2O[C@@H]1CN(C)Cc1ccc(C(=O)O)cc1 | inactive
C[C@@H]1CN([C@H](C)CO)C(=O)c2cc(NC(=O)Cc3ccccc3)ccc2O[C@@H](C)CCCCO[C@@H]1CN(C)Cc1ccc(Cl)c(Cl)c1 | inactive
C[C@@H]1CN([C@@H](C)CO)C(=O)c2cc(NS(=O)(=O)c3cn(C)cn3)ccc2O[C@@H](C)CCCCO[C@H]1CN(C)C | inactive
Cc1csc2sc(/C=N/Cc3cccs3)c(C)c12 | active
C[C@@H]1CN([C@H](C)CO)C(=O)c2cc(NC(=O)C3CC3)ccc2O[C@H]1CN(C)Cc1ccc(Oc2ccccc2)cc1 | inactive
O=C(CCCCCCC(=O)Nc1ccc([C@@H]2O[C@H](CSc3ccncc3)C[C@H](c3ccccc3)O2)cc1)NO | inactive
COc1ccc(CN(C)C[C@@H]2OCCCC[C@@H](C)Oc3ccc(NC(=O)Nc4ccc5c(c4)OCO5)cc3C(=O)N([C@@H](C)CO)C[C@H]2C)cc1 | active
COc1ccc(C#Cc2ccc([C@@H]3[C@H](CO)N4CCCCN(S(=O)(=O)c5cn(C)cn5)C[C@@H]34)cc2)cc1 | active
COc1ccc(NC(=O)N(C)C[C@H]2OCCCC[C@@H](C)Oc3ccc(NS(=O)(=O)c4cccs4)cc3C(=O)N([C@H](C)CO)C[C@H]2C)cc1 | inactive
COc1ccc(CN(C)C[C@H]2Oc3ccc(NC(=O)CCCCCC(=O)Nc4ccccc4N)cc3CC(=O)N([C@H](C)CO)C[C@H]2C)cc1 | inactive
O=C(OCc1ccccc1)c1ccccc1 | active
C[C@H](CO)N1C[C@H](C)[C@@H](CN(C)C(=O)Nc2ccc(C(F)(F)F)cc2)Oc2ccc(NC(=O)C3CCCCC3)cc2CC1=O | inactive
NNC(=S)NCc1ccc(F)cc1 | inactive
COc1ccc([C@@H]([C@H](Cc2ccccc2)OC(C)=O)N2C[C@@H](NC(=O)C(Cl)(Cl)Cl)[C@@H]3[C@H]([C@@H]2Cc2ccccc2)N(C)O[C@H]3c2ccccc2)cc1 | inactive
CN(CC=CC#CC(C)(C)C)Cc1cccc2ccccc12.Cl | inactive
